Measured values taken from PubChem BioAssay AID624300 (Southern Research Specialized Biocontainment Screening …, 2012).
About 360 (15%) of roughly 2,400 compounds were called active.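 How the source made its calls: active means viability falls under 70% at one or more tested concentrations, taken as toxicity; inactive means viability stays over 70% at every dose.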 These entries were drawn from the full list. Entries with a potency or affinity are not part of this list.

Assay: HeLa cell cytotoxicity, dose response, cytotoxicity control for MgcRacGAP inhibitor project (AID 624300)
Details: CellTiter-Glo luminescence, 24 h; series mostly up to 100 µM

| Structure (SMILES) | outcome |
| --- | --- |
| O=C(CCN1CCN(C(c2ccccc2)c2ccccc2)CC1)N/N=C/c1ccc(O)cc1 | inactive |
| CCCOC(=O)c1ccc(O)c(OC)c1 | inactive |
| COc1ccc(NC(C)c2cc(Cl)ccc2O)cc1 (centres undefined) | inactive |
| O=C(C1CCN(Cc2cc(Cl)ccc2O)CC1)N1CCN(Cc2ccccc2)CC1 | inactive |
| COc1ccc(/C=C2\C(=O)NC(=O)c3ccccc32)cc1OC | inactive |
| COc1cccc(CNc2ccc(N3CCC(C)CC3)cc2)c1OC | inactive |
| COc1cc(/C=N/NC(=O)/C(=C\c2ccc3c(c2)OCO3)NC(=O)c2ccccc2)ccc1O | inactive |
| COc1ccc(C(=O)N/N=C/c2ccc(N3CCOCC3)s2)cc1OC | inactive |
| COc1cc(/C=N/NC(=O)C(=O)NCC2CCCO2)ccc1O (centres undefined) | inactive |
| Cc1cc(C)c(S(=O)(=O)Nc2ccc(O)cc2)c(C)c1 | inactive |
| O=C(Nc1ccccn1)c1ccc2ccccc2c1O | inactive |
| COc1ccc(NC(=S)Nc2cccc3ccccc23)cc1OC | inactive |
| O=C(Nc1ccc(O)cc1)c1ccc(C(=O)c2ccccc2)o1 | inactive |
| CCCCNc1nc(=S)[nH]c2cc(OC)c(OC)cc12 | inactive |
| COc1ccc(CCNc2nc(=S)[nH]c3cc(OC)c(OC)cc23)cc1OC | inactive |
| CC(=O)CC(=O)Nc1ccc(Nc2ccccc2)cc1 | inactive |
| COCCCn1c(=S)[nH]c2sc3c(c2c1=O)CCCC3 | inactive |
| Cc1cc(OCCCCCN2CCCC2)ccc1Cl | inactive |
| CCOc1ccc(OCCOCCN2CCCC2)cc1 | inactive |
| CN(C)CCCn1c(SCc2ccc(Cl)cc2)nnc1-c1ccncc1 | inactive |

| Structure (SMILES) | outcome |
| --- | --- |
| N#CCCN1CCN(CCC#N)c2ccccc21 | inactive |
| C/C(CC(=O)Nc1ccc(N(C)C)cc1)=N\NC(=O)c1ccc(F)cc1 | inactive |
| Cn1cccc1/C=C1\SC(=Nc2ccc(O)cc2)NC1=O | inactive |
| O=C(c1ccccc1F)N1CCN(Cc2ccc3c(c2)OCO3)CC1 | inactive |
| Cc1ccccc1CN1CCN(C(=O)c2cccc3ccccc23)CC1 | inactive |
| Cc1[nH]c2ccccc2c1/C=N\NC(=O)CNc1ccc2c(c1)OCO2 | inactive |
| COc1ccccc1N=NNc1ccccc1OC | inactive |
| COCCCNCCCCOc1c(Cl)cc(C)cc1Br | inactive |
| c1ccc(CN2CCN(CCOCCOc3ccc4c(c3)CCC4)CC2)cc1 | inactive |
| COCCNCCOCCOc1ccc(Cl)c(C)c1 | inactive |
| Cc1cc(C)c(C)c(OCCNCc2ccccc2)c1 | inactive |
| CC(=O)Nc1ccc(Oc2nc(-c3ccccn3)nc3ccccc23)cc1 | inactive |
| Cc1ccc(CCC(=O)Nc2ccc(N(C)C)cc2)o1 | inactive |
| Cc1cc(C(=O)NNC(=O)/C=C/c2ccco2)c(C)o1 | inactive |
| COc1cc(/C=C/C(=O)OCC(=O)NCC2CCCCC2)ccc1O | inactive |
| COc1ccc(/C=N/Nc2nc(N3CCCC3)nc(N3CCCC3)n2)cc1O | inactive |
| S=C(c1ccccc1)N1CCN(c2ccccc2)CC1 | inactive |
| C=CCn1c(SCC(C)=O)nnc1-c1cc(-c2ccccc2)sc1N | inactive |
| CCOC(=O)c1oc2cc(O)cc(C)c2c1C | inactive |
| CCn1c(=S)[nH]c2sc3c(c2c1=O)CCCC3 | inactive |

| Structure (SMILES) | outcome |
| --- | --- |
| COc1ccc(NCc2cccnc2)cc1 | inactive |
| CC(=O)Nc1cccc2cc(O)ccc12 | inactive |
| Cc1cc(Oc2ccc(-c3ccccc3)cc2)n2ncnc2n1 | inactive |
| CC(=O)c1ccc(NC(=S)Nc2ccc3[nH]c(=O)[nH]c3c2)cc1 | inactive |
| COc1cc(C=NNC(=O)c2ccccc2-n2cccc2)ccc1O | inactive |
| Cc1c(Cl)cccc1Nc1n[nH]c(=S)s1 | inactive |
| Cc1ccc[n+](CC(=O)Nc2ccc(N(C)C)cc2)c1 | inactive |
| CCOC(=O)C1=C(C)Nc2ccccc2S1 | inactive |
| CC1(C)CC(NC(=O)N2c3ccccc3Sc3ccccc32)CC(C)(C)N1 | inactive |
| Cc1cc2nc(/N=C(\N)NC(=O)N3c4ccccc4Sc4ccccc43)nc(C)c2cc1C | inactive |
| Cc1ccc2nc(/N=C(\N)NC(=O)N3c4ccccc4Sc4ccccc43)nc(C)c2c1 | inactive |
| Cc1ccc2c(C)nc(/N=C(\N)NC(=O)N3c4ccccc4Sc4ccccc43)nc2c1 | inactive |
| Cc1nc(/N=C(\N)NC(=O)N2c3ccccc3Sc3ccccc32)nc2ccccc12 | inactive |
| COc1ccc2nc(/N=C(\N)NC(=O)N3c4ccccc4Sc4ccccc43)nc(C)c2c1 | inactive |
| O=C(NC1CCN(C(=O)N2c3ccccc3Sc3ccccc32)CC1)c1ccccc1F | inactive |
| CN(CC(=O)NCc1ccccc1)Cc1cccc(F)c1 | inactive |
| O=C(CSc1nnc(C2CC2)n1C1CC1)N1CCN(c2ccc(O)cc2)CC1 | inactive |
| CC1(C)OC(=O)C(=NNc2ccc(O)cc2)C(=O)O1 | inactive |
| Cc1cc(-c2cc(C)c(N)cc2C)c(C)cc1N | inactive |
